High-throughput results (PubChem)
Most compounds without a hit are left out; they make up all but 2.2% or so of the library.
Beta cell apopt: blocks beta cell apoptosis; INS-1E cytokine-induced death, ATP luminescence, 48 h; percent of positive-control rescue, neutral wells zero; protection from apoptosis, % (no concentration beside the values); actives 0.8% (n = 300,000); AID 435005;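 active = Every replicate reaches about 75%, or at least half do and their mean reaches it too, limit read from the data; inconclusive = At least half of replicates reach the limit but their mean does not; inactive = Under half of replicates reach the limit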;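 also: higher means more ATP so stronger rescue from cytokine killing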
Shn3 inh set2: inhibitors of Schnurri-3 3'UTR reporter in osteoblasts | Clone20 osteoblast Shn3 3'UTR firefly luciferase, 24 h | inhibition, % at 12.5 µM | actives 0.52% (n = 360,000) | AID 588674;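 active = mean inhibition of at least 75% with every replicate also reaching 75%; inconclusive = mean inhibition at least 75% but some replicate below; inactive = mean inhibition below 75%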
CSC inhib: blocks cancer stem cells. cancer stem cell-like cells viability, luminescence. inhibition, % at 7.5 µM. actives 1.1% (n = 300,000); in the data active = inhibition above about 75%; inconclusive = no clear call, values can overlap the other calls; tested in HMLE shEcad cells
PfHsp90 yeast 2: inhibits growth of yeast expressing Plasmodium falciparum Hsp90; S. cerevisiae expressing PfHsp90, BacTiter-Glo ATP, 48 h; yeast lacking PDR1 and PDR3 efflux regulators; inhibition, % at 9.4 µM; actives 0.32% (n = 310,000); AID 504621;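 active = every replicate shows inhibition above about 80%, whatever the replicate mean, limit read from the data; inconclusive = mean inhibition reaches the set limit but some replicate falls short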
Calb FLC: affects C. albicans growth with fluconazole. AID 1979. actives 0.57% (n = 300,000). C. albicans CaCi-2 (fluconazole-resistant clinical isolate) + fluconazole, Alamar Blue growth, 48 h. growth inhibition, % (concentration not given with the values);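 active = growth inhibition above about 58% in most replicates, limit read from the data, passing the limit was not always enough; inconclusive = exactly half the replicates above a set limit; inactive = most replicates below a set limit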;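 also: all wells also contain fluconazole at 8 µg/ml as a sub-toxic cotreatment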
Hits are given with their value; i = inactive; ? = inconclusive; nt = no result shown.

SMILES	Beta cell apopt	Shn3 inh set2	CSC inhib	PfHsp90 yeast 2	Calb FLC
CC1(Oc2ccc3ccccc3c2)CCN(Cc2ccc(OC(F)(F)F)cc2)C1 (stereo not given)	nt	i	nt	nt	nt
O=C1C2C3C=CC(C3)C2C(=O)N1Nc1c(Cl)cc(Cl)cc1Cl (stereo not given)	i	i	i	i	i
Cc1ccc(C)c(N2C(=O)CC(Cc3ccc(Cl)cc3)C2=O)c1 (stereo not given)	i	i	i	i	i
COc1ccc(C(=O)c2coc(-c3ccccc3C(=O)O)c2C(=O)O)cc1	i	i	i	i	i
C/C(=N\NC(=O)C(c1ccccc1)c1ccccc1)c1ccc(O)cc1	i	i	i	i	i
CCCCSc1nc2sc3c(c2c(=O)[nH]1)CC(C)(CC)OC3 (stereo not given)	i	i	i	i	i
O=C(Cc1ccc(Cl)c(Cl)c1)N/N=C/c1cccnc1	i	i	i	i	i
N#CC1=C(N)NC(SCc2ccccc2)=C(C#N)C12CCCC2	i	i	78.2	i	i
CS/C(=C\[N+](=O)[O-])Nc1ccc(Cl)cc1	i	i	i	i	102.2
C=CCc1cccc(/C=N/NC(=O)C[n+]2ccccc2)c1O	i	i	i	i	i
CCc1noc(C)c1C(=O)NC1CC(C)(C)Cc2c1cnn2-c1ccccc1 (stereo not given)	nt	i	i	nt	i
COC(=O)/C(=N\Nc1ccc(Cl)cc1)Sc1nnc(-c2ccc(OC)cc2)n1C	i	i	i	i	84
CCOC1=C2[C@H](c3ccc(CC)cc3)N(S(=O)(=O)c3ccc(C)cc3)C[C@H]2C(C#N)(C#N)C(C#N)(C#N)C1	nt	95	nt	nt	nt
COc1ccc(NC(=O)C2CCN(S(=O)(=O)c3ccc(N4CCCC4=O)cc3)CC2)cc1OC	i	i	i	i	i
CN(C)CCCNc1cc(C(C)(C)C)nc2c(-c3ccc(Cl)cc3)cnn12	i	i	107	i	95
C/C(=N/NC(=O)c1ccccn1)c1ccncc1	i	i	i	i	i
O=C(CCl)N(c1ccccc1)c1c[nH]c2ccccc12	i	94	i	i	i
Oc1[nH]c2ccccc2c1N=Nc1nc2ccccc2s1	i	i	i	i	i
O=C(Nc1ccccc1N1CCOCC1)c1ccc(S(=O)(=O)NCc2ccco2)cc1	i	i	i	nt	108
CCNC(=O)COc1cccc2ccccc12	i	i	i	i	i
CN=c1scc(-c2ccc(F)cc2)n1/N=C/c1ccc(O)c(O)c1	nt	89	nt	i	nt
COc1ccccc1NC(=S)NN=C(C)c1ccccn1	nt	91	nt	i	nt
Oc1ccc(CN2CCc3ccccc3C2)c2cccnc12	112.5	84.4	i	i	i
CCOc1cc(NC(=S)NCCCN2CCOCC2)c(OCC)cc1NC(=O)C1CCCCC1	i	i	i	i	i
Cc1ccc(C(=O)NNC(=O)c2ccncc2)cc1[N+](=O)[O-]	i	i	nt	i	nt
SMILES	Beta cell apopt	Shn3 inh set2	CSC inhib	PfHsp90 yeast 2	Calb FLC
O=C(c1ccc(OCCN2CCCCC2)cc1)c1c(-c2ccc(O)cc2)sc2cc(O)ccc12	i	i	85	i	nt
COc1ccccc1C(CNC(=O)c1ccc(C)c(S(=O)(=O)N2CCCCC2)c1)N1CCCC1 (stereo not given)	nt	i	nt	i	nt
Oc1c(C(Nc2nc3ccccc3s2)c2ccco2)ccc2cccnc12 (stereo not given)	103	i	120	131	?
CCC(=O)NC(c1cccc([N+](=O)[O-])c1)c1c(OC(C)=O)ccc2ccccc12 (stereo not given)	i	i	i	i	i
COc1cc2c(cc1OC)C(C(=O)Nc1ccc(F)c(Cl)c1)CC(=O)N2 (stereo not given)	i	i	i	i	i
Cc1noc(C)c1COC(=O)c1ccccc1NC(=O)c1ccco1	i	i	i	nt	i
COc1ccc(CCN=C(N)NS(=O)(=O)c2cc(F)ccc2F)cc1	i	i	i	i	i
Fc1ccc2nc(Nc3nc4c(F)cc(F)cc4s3)sc2c1	90	i	i	i	i
CC(=O)c1ccc(NC(=O)Nc2cccc3ccccc23)cc1	i	i	i	i	81
On1onc2c3cc(-c4ccccc4)nc3ccc21	101	i	i	i	nt
CCCCC(=O)NC(c1ccc(N(C)C)cc1)c1ccc2cccnc2c1O (stereo not given)	94	93	108	i	94
S=c1[nH]nc(-c2ccco2)n1/N=C/C(Cl)=C/c1ccccc1	i	nt	83	i	i
CC(=O)Nc1ccc(NC(=O)Nc2cccc3ccccc23)cc1	i	i	i	i	i
O=C(c1cnc2ccc3ccccc3c2c1)c1cc(F)ccc1O	i	i	84	i	i
CCOc1ccccc1CNc1ncnc2ccc(-c3c(C)noc3C)cc12	i	i	112	i	nt
O=C(Nc1cccc(F)c1)c1cc(S(=O)(=O)NCCC2=CCCCC2)ccc1F	i	88.7	i	i	i
Cc1ccc(S(=O)(=O)NCC(=O)NCCc2c[nH]c3ccccc23)cc1C	i	i	i	i	i
Cc1c(C(=O)N2CCN(S(=O)(=O)c3ccccc3)CC2)oc2ccc(Br)cc12	nt	i	nt	i	nt
CC12C(=O)N(c3nccs3)C(=O)C1(C)C1CCC2O1 (stereo not given)	nt	i	nt	nt	nt
CCCCOc1ccc(C(=O)NCC(=O)NNC(=O)c2ccco2)cc1	i	i	i	nt	nt
CCN1CCN(c2c(/C=C3\SC(=S)N(Cc4ccco4)C3=O)c(C)c(C#N)c(=O)n2C)CC1	nt	i	i	i	i
CCCOc1ccc(C(=O)C(CN2CCOCC2)c2ccccc2)cc1 (stereo not given)	79	i	i	i	i
CCCCN(C(=O)c1cc(CC)c(C)s1)c1c(N)n(CCC)c(=O)[nH]c1=O	nt	i	i	nt	i
CCc1ccc(S(=O)(=O)/N=C2\C=C(NS(=O)(=O)c3ccccc3)C(=O)c3ccccc32)cc1	nt	i	nt	i	i
CNC(=S)N1N=C(c2ccccc2)CC1c1ccccc1Cl (stereo not given)	i	i	i	i	65.1
SMILES	Beta cell apopt	Shn3 inh set2	CSC inhib	PfHsp90 yeast 2	Calb FLC
C[C@@H]1CN([C@H](C)CO)C(=O)c2cc(NC(=O)Nc3ccc(C(F)(F)F)cc3)ccc2O[C@H]1CN(C)S(=O)(=O)c1ccc(Cl)cc1	i	i	77.8	i	nt
CC(C)NC(=O)c1ccccc1NC(=O)/C=C/c1cccc([N+](=O)[O-])c1	113	i	96	i	i
CC(C)(C)NC(=O)CN(Cc1ccc(F)cc1)C(=O)Cn1nnc(-c2ccc(F)cc2)n1	i	i	i	i	i
Cc1ccc(N(C(=O)CNC(=O)c2ccco2)C(C(=O)NC2CCCC2)c2cccnc2)c(C)c1 (stereo not given)	i	i	nt	i	i
CCCC[n+]1c2ccccc2cc2ccccc21	i	i	i	i	93
Cc1cccc(S(=O)(=O)NC(=O)C2(C)CCN2C(=O)c2sccc2C)c1 (stereo not given)	nt	i	nt	nt	nt
CCOc1ccc(S(=O)(=O)N2CCCCC2)cc1NC(=O)Cc1ccsc1	i	i	nt	i	nt
COc1ccc(OC)c(NC(=O)C(=O)/C=C(\O)c2cc(OC)ccc2OC)c1	i	i	i	nt	104
CCOc1ccc2nc(SCC(=O)NC3CCCCC3)[nH]c2c1	i	i	i	i	i
Cc1nc2ccc(S(=O)(=O)NCC(=O)NCCc3ccc(Cl)cc3)cc2s1	i	i	i	i	i
